Common to all, as to experiment: NCI-60 one-dose screen, 48 h (100 = growth as untreated, 0 = no growth, -100 = all killed)
Holding throughout (details): 10 µM unless noted

Assay [1] has as its system NCI-H23 lung.
The test system of assay [2] is NCI-H226 lung.
Assay [3] concerns NCI-H322M lung.
The test system of assay [4] is HOP-62 NSCLC.
Assay [5] relates to NCI-H460 lung.
Assay [6] concerns HOP-92 NSCLC.
In assay [7] the test system is NCI-H522 lung.
In assay [8] the test system is A549/ATCC NSCLC.
For assay [9], the system named is 786-0 renal.
The test system of assay [10] is COLO 205 colon.
The subject of assay [11] is DU-145 prostate.
Assay [12] has as its system K-562 leukemia.
In assay [13] the test system is MALME-3M melanoma.
The test system of assay [14] is MDA-MB-231 breast.
The subject of assay [15] is RXF 393 renal.
For assay [16], the system named is SF-268 CNS.
Assay [17] relates to SF-295 CNS.
The subject of assay [18] is SF-539 CNS.
Assay [19] relates to UACC-257 melanoma.
The subject of assay [20] is M14 melanoma.

This is part of a sample that, as a whole, favours compounds with a hit. Of some 83,000 tested, about 20% had one in any assay.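 The endpoint reported here, percent growth, reads 100 for growth as untreated, 0 for no net growth and -100 for all cells dead.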 A number with no mark means an inactive call. Active and inactive are the calls of the source. How the source made its calls: active means growth percent below 10; inactive means the rest.

Here are results for seven molecules from PubChem BioAssay (NCI).

As for `C#C[C@@]1(O)[C@@H](CO)O[C@@H](n2cc(Cl)c3c(N)ccnc32)[C@@H]1O`, the growth in assay [1] was 71.9%; in [2] it was 96.7%; in assay [3] it was 74.6%; in [4], 120%; in assay [5], 25.1%; in assay [6] it was 48.2%. Besides, the growth in [7] is 75.1%; in [8] it was 67%; in assay [9], 81.2%; in assay [10], 63.4%; in assay [11], 56.1%; in assay [12], 42.8%. Also, the growth in assay [13] is 82.3%; in [14] it was 57.4%; in [15] it was 106%; in assay [16], 87.4%; in assay [17], 81.9%; in assay [18] it was 89.3%. Also, the growth is 89.2% in [19] and 85.3% in assay [20].

As for `O=C1C(=O)c2c(nc3ccc(C(F)(F)F)cn23)-c2ccccc21`, the growth was -30.8% (active) in [1]; -96.6% (active) in [2]; -94.8% (active) in assay [3]; -97.5% (active) in assay [4]; -64.8% (active) in assay [5]; -77.9% (active) in assay [6]. The growth in assay [7] is -72.4% (active); in [8], -51.4% (active); in assay [9], -80.8% (active); in assay [10], -78.9% (active); in assay [11], -96.3% (active); in [12], -41.9% (active). Besides, the growth in assay [13] is -97.3% (active); in [14], -22.7% (active); in assay [15], -94.8% (active); in [16], -78.7% (active); in assay [17], -96.5% (active); in assay [18] it was -97.4% (active). For the same molecule, the growth in assay [19] was -97.1% (active); in assay [20], -79.5% (active).

For `COc1c(O)cc2oc3cc(O[C@@H]4OC(C)[C@@H](O)[C@H](O)C4O)c(CC=C(C)C)c(O)c3c(=O)c2c1CC=C(C)C` (stereo not given in full), the growth in assay [1] is 89.4%; in assay [2] it was 90.1%; in [3], 107%; in assay [4], 110%; in assay [5], 90.5%; in assay [6], 89.2%. Further, the growth is 68.5% in assay [7]; 80% in assay [8]; 101% in assay [9]; 114% in assay [10]; 103% in [11]; 74.3% in assay [12]. The growth was 103% in assay [13]; 89.5% in [14]; 103% in assay [15]; 92.7% in [16]; 93.3% in assay [17]; 99% in [18]. In addition, the growth in assay [19] was 104%; in assay [20], 99.8%.

In the case of `CC(C)C1=C[C@@]23CC[C@H]4[C@](C)(COCCC#N)CCC[C@]4(C)[C@H]2C[C@@H]1[C@@H]1[C@H]3[C@@H](OCCC#N)CC[C@@H]1OCCC#N`, the growth in [1] was 35.7%; in assay [2] it was 39.8%; in assay [3], 86.1%; in assay [4] it was 65%; in assay [5] it was 30.3%; in [6], 53%. For the same molecule, the growth in assay [7] was 25%; in assay [8] it was 27.6%; in assay [9] it was 54.3%; in assay [10], 17.4%; in assay [11] it was 51.4%; in assay [12], 20.2%. The growth in assay [13] is 61.4%; in [14], 59.5%; in assay [15] it was 11.8%; in assay [16], 48.4%; in [17], 28.7%; in assay [18] it was 52.8%. Also, the growth was 40.9% in assay [19] and 31.4% in [20].

Turning to `CC(C)NS(=O)(=O)c1cccc(-c2ccc3c(=O)n(CCCN)c4c(c3c2)C(=O)c2ccccc2-4)c1`, the growth in assay [1] is 93.4%; in [2] it was 93.4%; in [3] it was 115%; in assay [4] it was 91.9%; in assay [5] it was 102%; in [6], 105%. Moreover, the growth in [7] was 85.3%; in [8] it was 102%; in [9] it was 98%; in assay [10], 106%; in assay [11], 107%; in assay [12], 88.3%. Moreover, the growth in assay [13] was 118%; in assay [14], 108%; in assay [15], 109%; in [16], 98.2%; in assay [17] it was 104%; in assay [18], 104%. Also, the growth was 110% in assay [19] and 115% in [20].

Consider `COc1ccc(Nc2nc(SCC(C)C)nc(-c3ccc(F)cc3)c2C#N)cc1`, for which the growth is 79.1% in assay [1]; 75.1% in assay [2]; 97% in assay [3]; 73.8% in assay [4]; 52.4% in assay [5]; 77.2% in [6]. The growth was 35.5% in [7]; 62.5% in [8]; 60.8% in assay [9]; 72.4% in [10]; 79.4% in [11]; 19.3% in [12]. In addition, the growth in assay [13] is 61.9%; in assay [14] it was 89.3%; in [15] it was 74%; in assay [16], 74.9%; in assay [17], 40.6%; in [18] it was 66.1%. Also, the growth in [19] was 73%; in [20], 49.3%.

As to `O=C1Nc2ccc(Br)cc2/C1=N\N=C/c1cn(Cc2ccccc2)c2ccccc12`, the growth in [1] was 94.4%; in assay [2], 80.5%; in assay [3], 84%; in assay [4] it was 97.2%; in [5], 51.9%; in [6], 106%. Further, the growth in assay [7] was 83.9%; in assay [8] it was 91%; in assay [9] it was 103%; in assay [10], 114%; in assay [11], 95.7%; in assay [12], 67.4%. The growth was 115% in assay [13]; 93.3% in [14]; 58.4% in assay [15]; 95% in assay [16]; 95.9% in [17]; 99.4% in assay [18]. In addition, the growth was 109% in [19] and 106% in assay [20].
